We go through four molecules from PubChem BioAssay (NCATS).

Each structure is given as a SMILES string. Records with an inconclusive call do not appear. Active and inactive are the calls of the source. Unless noted, calls follow the shape of the dose curve; as a rule, active = well fitted curve in the direction sought with a large enough effect; inconclusive = small, poorly fitted or top-dose-only effect, or another doubt; inactive = no such curve, though single readings can be large; an effect the other way counts as inactive or inconclusive.

The nature of test [1]: Primary qHTS for small molecule stabilizers of the endoplasmic reticulum resident proteome: Secreted ER Calcium Modulated Protein (SERCaMP) assay (AID 1508630). Also: % is scaled to controls: 0 for no effect and ±100 for the full control effect. Conditions: SH-SY5Y GLuc-SERCaMP (Gaussia luciferase released on ER calcium loss) secretion, thapsigargin, luminescence; series mostly up to 38.4 µM. The method, boiled down:
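GLuc-SERCaMP-expressing SH-SY5Y cells, pretreated 16 h with compound, are challenged with thapsigargin to empty ER calcium stores; after 4 h, coelenterazine is added directly to the medium and luminescence is imaged.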

In test [2] the target is Lysosomal acid glucosylceramidase (Homo sapiens) (UniProt P04062). The experiment in a line: Glucocerebrosidase-p2 (AID 348; in the data active = potency below about 10 µM; also: potency is read from the fitted curve at half-maximal effect). Conditions: purified GBA, blue fluorogenic substrate, 40 min. In a few lines: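 Compounds titrated from 0.6 nM upwards against 0.2 nM enzyme in pH 5.9 citric acid/KH2PO4, taurocholate, tween-20; blue fluorogenic substrate 80 uM, 40 min room temperature, stopped and read Ex 365/Em 440 for AC50.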

The nature of test [3]: AP1 Signaling Pathway (AID 357; active = well fitted curve in either direction with a large enough effect, not every such curve was filed as active; also: % is scaled to controls: 0 for no effect and ±100 for the full control effect). The conditions noted are these: ME-180 AP-1-bla reporter, EGF-induced, beta-lactamase ratio, 5 h; at 7.69 µM (top of the series) unless noted. The method, boiled down: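 Read-out was the 460nm/530nm emission ratio (excitation 405nm) after CCF4 loading for 2.5 hours at room temperature. Cells carried an AP-1-driven beta-lactamase reporter, were stimulated with EC50 EGF plus compound for 5 hours, and AC50 values came from titrations.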

In test [4] the target is Cytochrome P450 1A2 (Homo sapiens) (UniProt P05177). The experiment in a line: p450-cyp1a2 (AID 410; calls by dose curve; also: potency is read from the fitted curve at half-maximal effect). Conditions: recombinant CYP1A2, luciferin-ME demethylation, luminescence; series mostly up to 57 µM. In a few lines:
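Luminescent readout of luciferin formed from Luciferin-ME by human CYP1A2; data normalized against complete inhibition by 57 uM furafylline. Enzyme 20nM, substrate 100uM at Km, 100mM KPO4 buffer, 60 min reaction at room temperature.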

Test [5] is described as follows: NFAT Signaling Pathway (AID 444; active = well fitted curve in either direction with a large enough effect, not every such curve was filed as active;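 also: carbachol stimulus at about its EC50 of 1 µM final; % is scaled to controls: 0 for no effect and ±100 for the full control effect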). Conditions: Jurkat NFAT-bla M1, carbachol, beta-lactamase ratio, 5 h; at 7.69 µM (top of the series) unless noted. The method, boiled down:
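Jurkat cells carrying an NFAT-driven β-lactamase reporter and co-transfected muscarinic M1 receptor were treated with compound plus carbachol (1 uM final, an EC50 level) for 5 h at 37 °C. CCF4 loading followed for 1 h at RT; 460/530 nm ratio gave %activity.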

Test [6] is described as follows: Stat Signaling Pathway (AID 446; active = well fitted curve in either direction with a large enough effect, not every such curve was filed as active;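 also: ME-180 cervical cancer cells given 40 pM IL-6 alongside compound; SIE-controlled beta-lactamase reporter measured as 460/530 nm FRET emission ratio; % is scaled to controls: 0 for no effect and ±100 for the full control effect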). Conditions: ME-180 (cervical carcinoma) SIE beta-lactamase reporter, IL-6 stimulated, 5 h; at 7.69 µM (top of the series) unless noted. The method, boiled down:
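ME-180 SIE-bla cells; overnight plating; cpd + IL-6 40 pM, 5 h, 37 C; LiveBLAzer 2.5 h RT; 460/530 nm emission ratio. Normalized to 300 pM IL-6 and 125 nM JAK inhibitor controls.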

In test [7] the target is Glucocorticoid receptor (Homo sapiens) (UniProt P04150). The experiment in a line: GR-GFP Redistribution (AID 450;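 active = compounds whose dose series gives a full or clear partial fitted curve of increased nuclear translocation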; also: potency is read from the fitted curve at half-maximal effect). Conditions: U2OS GR-GFP nuclear translocation, laser cytometry, 2 h.
Test [8] has the same target. The experiment in a line: GR-EFC Redistribution (AID 451; calls by dose curve; also: potency is read from the fitted curve at half-maximal effect). The conditions noted are these: CHO-K1 GR-EFC translocation, beta-gal luminescence, 2 h. The method, boiled down:
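CHO-K1 cells stably expressing nuclear-localized β-gal enzyme acceptor and GR fused C-terminally to the enzyme donor fragment; ligand-driven nuclear translocation restores β-gal by complementation. Compounds titrated up to 46 uM final, 2 h at 37 °C; luminescence read.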

Test [9] concerns the target Mitogen-activated protein kinase 10 (Mus musculus) (UniProt Q61831). The experiment in a line: JNK3 AlphaScreen Assay (AID 530; active = well fitted curve in either direction with a large enough effect, not every such curve was filed as active). Conditions: JNK3 lysate, c-Jun phosphorylation; series mostly up to 57.1 µM. In a few lines:
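Inhibitors reduce antibody binding to phosphorylated biotin-cJun, lowering AlphaScreen luminescence. Lysates from HepG2 cells pre-activated by IL-1beta plus TNF-alpha supplied JNK3; compounds were titrated.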
Background: Bead proximity is the source of the signal in Alpha formats.

Test [10] addresses Cytochrome P450 3A4 (Homo sapiens) (UniProt P08684). The experiment in a line: qHTS Assay for Activators of Cytochrome P450 3A4 (AID 885). Also: nearly all actives have a fitted effect of over 65% in size. The conditions noted are these: recombinant CYP3A4, Luciferin-PPXE luminescence, 60 min; series mostly up to 57.1 µM. In a few lines: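 20nM CYP3A4 + 25uM Luciferin-PPXE (=KM), 200mM KPO4; cpd 10 min RT; NADPH regen, 60 min RT; stop w/ detection buffer, 20 min; luminescence. Normalized to 57 uM ketoconazole.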
(In general: Quantitative high-throughput screening tests each substance at several concentrations.)

Test [11] is described as follows: Counterscreen qHTS for small molecule stabilizers of the endoplasmic reticulum resident proteome: GLuc-NoTag assay (AID 1508627).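 Also: 0% = thapsigargin alone and -100% = DMSO vehicle control.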 The conditions noted are these: Gaussia luciferase NoTag secretion counterscreen, luminescence, thapsigargin 100 nM for final 4 h; series mostly up to 76.4 µM. The method, boiled down: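 SH-SY5Y cells stably expressing constitutively secreted GLuc (no SERCaMP tag) were pre-incubated 5 h, treated with compound for 19 h, then 100 nM thapsigargin for 4 h at 37C; medium GLuc read by coelenterazine luminescence.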
(In general: The purpose of a counterscreen is to sort out artefacts and off-target activity.)

For test [12], the target named is 3',5'-cyclic-AMP phosphodiesterase 4B (Homo sapiens) (UniProt Q07343). The experiment in a line: qHTS Assay for Inhibitors of PDE-IV (AID 607; active = well fitted activation curve with a large enough effect in the main read-out, with a control signal flat, not every such curve was filed as active; also: % of control where 0% means no effect). The conditions noted are these: HEK293 ACTOne CNG channel cells, membrane potential fluorescence; series mostly up to 22.9 µM. In a few lines: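 ACTOne HEK293 cells carry a modified cAMP-gated CNG channel and express endogenous PDE4; plated 1000 cells/well, compounds up to 22.9 uM final. Membrane-potential dye fluorescence (ex 535/em 590) was read; parental cells received 10 uM forskolin + 100 uM RO 20-1724.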

The target of test [13] is Cytochrome P450 2C9 (Homo sapiens) (UniProt P11712). The experiment in a line: qHTS Assay for Inhibitors and Substrates of Cytochrome P450 2C9 (AID 883). Also: potency is read from the fitted curve at half-maximal effect; nearly all actives have a fitted effect of over 60% in size. Conditions: recombinant CYP2C9, luciferin-H luminescence, 60 min; series mostly up to 57.1 µM. In a few lines:
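CYP2C9 deoxyluciferin hydroxylation, 37C, 60 min with NADPH regeneration; 10nM enzyme, 100uM Luciferin-H (KM). Glo detection reagent stopped reaction; luminescence normalized to sulphaphenazole (57uM) full inhibition.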

Test [14] in a line: qHTS Assay for Lipid Storage Modulators (AID 1519; calls by dose curve). Conditions: Drosophila S3 cells, BODIPY lipid droplet/cell ratio, laser cytometry, cells loaded with oleic acid. The method, boiled down: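 Cells seeded at 5,000 per well were treated with compounds over a concentration series and loaded with oleic acid (400 uM, as added). Lipid droplet fluorescence (488 nm excitation, 500-530 nm channel) was read by laser-scanning cytometry and normalized to 20 uM Triacsin C.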

The nature of test [15]: Confirmatory qHTS for small molecule stabilizers of the endoplasmic reticulum resident proteome: Secreted ER Calcium Modulated Protein (SERCaMP) assay (AID 1508628). Also: % is scaled to controls: 0 for no effect and ±100 for the full control effect; nearly all actives have a fitted effect of over 40% in size. Conditions: SERCaMP secreted luciferase ER calcium/proteostasis reporter; series mostly up to 76.3 µM. In a few lines: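 SH-SY5Y cells stably expressing GLuc-SERCaMP, treated 16 h with compound (primary 1.53, 7.67, 38.3 uM; confirmation 11 concentrations, up to 76.6 uM), then 100 nM thapsigargin for 4 h. Secreted Gaussia luciferase in medium read by coelenterazine luminescence.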

Sequence of Lysosomal acid glucosylceramidase (Homo sapiens) (P04062 whole entry, looked up): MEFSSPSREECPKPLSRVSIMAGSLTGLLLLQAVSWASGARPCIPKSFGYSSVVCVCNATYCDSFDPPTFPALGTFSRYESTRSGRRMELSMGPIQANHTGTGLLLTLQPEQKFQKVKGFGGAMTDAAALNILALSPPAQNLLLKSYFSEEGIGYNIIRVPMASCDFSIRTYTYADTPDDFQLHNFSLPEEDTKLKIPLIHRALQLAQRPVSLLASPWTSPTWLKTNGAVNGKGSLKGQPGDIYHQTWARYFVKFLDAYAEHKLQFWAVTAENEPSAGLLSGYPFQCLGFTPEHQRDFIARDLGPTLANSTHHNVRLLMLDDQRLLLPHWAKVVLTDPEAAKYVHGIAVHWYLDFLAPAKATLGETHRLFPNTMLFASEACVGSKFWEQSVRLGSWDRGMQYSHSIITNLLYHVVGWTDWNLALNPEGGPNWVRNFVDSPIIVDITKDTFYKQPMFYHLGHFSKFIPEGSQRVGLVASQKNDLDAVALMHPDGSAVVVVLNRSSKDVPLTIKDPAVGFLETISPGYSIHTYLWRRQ
Sequence of Cytochrome P450 3A4 (Homo sapiens) (P08684 whole entry, looked up): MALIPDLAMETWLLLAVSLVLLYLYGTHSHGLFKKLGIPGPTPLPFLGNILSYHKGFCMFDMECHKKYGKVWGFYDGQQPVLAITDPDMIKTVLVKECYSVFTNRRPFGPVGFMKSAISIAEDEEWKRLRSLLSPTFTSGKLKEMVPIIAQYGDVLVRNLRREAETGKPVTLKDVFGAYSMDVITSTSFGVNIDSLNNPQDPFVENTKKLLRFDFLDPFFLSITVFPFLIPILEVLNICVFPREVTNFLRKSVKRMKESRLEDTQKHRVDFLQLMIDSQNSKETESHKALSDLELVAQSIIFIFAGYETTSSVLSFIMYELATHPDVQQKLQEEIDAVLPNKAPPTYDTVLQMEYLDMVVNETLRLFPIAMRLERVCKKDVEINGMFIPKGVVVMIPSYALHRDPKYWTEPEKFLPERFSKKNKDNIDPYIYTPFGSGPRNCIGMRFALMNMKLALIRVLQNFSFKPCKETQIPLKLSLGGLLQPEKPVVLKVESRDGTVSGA
Sequence of Glucocorticoid receptor (Homo sapiens) (P04150 whole entry, looked up): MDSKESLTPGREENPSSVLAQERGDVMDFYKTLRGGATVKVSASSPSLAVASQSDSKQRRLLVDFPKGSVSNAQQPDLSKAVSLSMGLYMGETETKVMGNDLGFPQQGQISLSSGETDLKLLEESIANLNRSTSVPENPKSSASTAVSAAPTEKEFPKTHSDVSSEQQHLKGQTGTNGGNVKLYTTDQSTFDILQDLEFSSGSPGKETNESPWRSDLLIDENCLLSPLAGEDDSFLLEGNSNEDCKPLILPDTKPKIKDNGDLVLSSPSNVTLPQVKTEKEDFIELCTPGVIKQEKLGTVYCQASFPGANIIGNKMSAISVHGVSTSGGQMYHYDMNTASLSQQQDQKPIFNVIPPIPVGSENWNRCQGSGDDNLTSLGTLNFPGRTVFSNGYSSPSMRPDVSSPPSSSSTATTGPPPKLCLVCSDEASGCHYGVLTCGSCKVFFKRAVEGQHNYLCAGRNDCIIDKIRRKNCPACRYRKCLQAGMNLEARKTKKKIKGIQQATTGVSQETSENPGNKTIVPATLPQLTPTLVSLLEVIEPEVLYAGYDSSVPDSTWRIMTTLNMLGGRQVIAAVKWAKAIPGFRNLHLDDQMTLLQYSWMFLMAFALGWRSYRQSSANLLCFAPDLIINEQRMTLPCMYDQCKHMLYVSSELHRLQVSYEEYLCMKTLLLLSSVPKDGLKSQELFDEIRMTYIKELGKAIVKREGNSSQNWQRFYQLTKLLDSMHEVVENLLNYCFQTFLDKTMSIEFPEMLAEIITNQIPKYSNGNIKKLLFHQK
Sequence of Cytochrome P450 1A2 (Homo sapiens) (P05177 whole entry, looked up): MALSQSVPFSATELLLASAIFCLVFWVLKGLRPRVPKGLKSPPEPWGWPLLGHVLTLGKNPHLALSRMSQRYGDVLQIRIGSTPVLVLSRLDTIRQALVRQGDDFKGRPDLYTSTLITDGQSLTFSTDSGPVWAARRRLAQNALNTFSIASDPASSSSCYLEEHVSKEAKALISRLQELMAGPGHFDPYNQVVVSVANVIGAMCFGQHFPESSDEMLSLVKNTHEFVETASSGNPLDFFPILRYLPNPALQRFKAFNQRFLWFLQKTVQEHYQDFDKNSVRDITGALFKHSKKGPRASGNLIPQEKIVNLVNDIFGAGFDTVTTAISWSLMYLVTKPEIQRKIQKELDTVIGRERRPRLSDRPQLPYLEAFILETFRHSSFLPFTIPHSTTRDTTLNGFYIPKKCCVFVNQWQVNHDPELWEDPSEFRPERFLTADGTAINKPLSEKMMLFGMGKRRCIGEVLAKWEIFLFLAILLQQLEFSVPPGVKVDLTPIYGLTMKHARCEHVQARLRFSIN
Sequence of 3',5'-cyclic-AMP phosphodiesterase 4B (Homo sapiens) (Q07343 whole entry, looked up): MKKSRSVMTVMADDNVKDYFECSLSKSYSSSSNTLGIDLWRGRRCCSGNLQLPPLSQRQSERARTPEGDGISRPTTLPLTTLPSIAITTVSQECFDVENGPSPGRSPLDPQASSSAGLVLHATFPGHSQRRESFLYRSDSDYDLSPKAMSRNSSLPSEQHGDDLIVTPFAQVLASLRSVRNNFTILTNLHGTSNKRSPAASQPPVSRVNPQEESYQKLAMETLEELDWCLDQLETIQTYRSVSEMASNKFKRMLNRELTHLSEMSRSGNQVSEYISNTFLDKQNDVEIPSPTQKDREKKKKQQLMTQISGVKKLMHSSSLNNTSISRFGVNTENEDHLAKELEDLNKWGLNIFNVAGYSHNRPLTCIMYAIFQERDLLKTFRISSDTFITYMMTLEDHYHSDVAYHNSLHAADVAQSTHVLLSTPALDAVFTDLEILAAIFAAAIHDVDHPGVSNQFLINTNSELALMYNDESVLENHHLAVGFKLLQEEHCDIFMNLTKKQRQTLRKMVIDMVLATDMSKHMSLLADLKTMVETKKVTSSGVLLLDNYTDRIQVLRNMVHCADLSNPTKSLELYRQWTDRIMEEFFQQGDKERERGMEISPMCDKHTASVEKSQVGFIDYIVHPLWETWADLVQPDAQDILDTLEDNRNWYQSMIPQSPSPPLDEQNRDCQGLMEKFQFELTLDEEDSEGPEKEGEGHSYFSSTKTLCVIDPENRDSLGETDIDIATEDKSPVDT
Sequence of Cytochrome P450 2C9 (Homo sapiens) (P11712 whole entry, looked up): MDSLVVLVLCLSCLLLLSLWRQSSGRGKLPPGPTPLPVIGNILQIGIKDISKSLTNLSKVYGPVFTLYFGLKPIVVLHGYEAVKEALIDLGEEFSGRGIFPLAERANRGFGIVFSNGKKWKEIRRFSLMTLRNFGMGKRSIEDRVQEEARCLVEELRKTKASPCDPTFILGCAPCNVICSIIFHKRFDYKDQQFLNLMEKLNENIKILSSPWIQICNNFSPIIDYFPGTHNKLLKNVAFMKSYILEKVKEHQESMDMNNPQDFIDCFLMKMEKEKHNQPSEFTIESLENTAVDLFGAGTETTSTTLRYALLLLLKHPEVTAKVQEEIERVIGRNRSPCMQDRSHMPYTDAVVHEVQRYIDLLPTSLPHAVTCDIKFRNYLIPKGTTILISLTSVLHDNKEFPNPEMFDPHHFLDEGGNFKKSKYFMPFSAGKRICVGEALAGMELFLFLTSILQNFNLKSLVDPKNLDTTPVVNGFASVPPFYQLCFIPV

With `O=C(O)C1CCC[C@@H]2[C@@H]3CC(CN12)[C@@H]1CCCCN1C3` (some centres not stated), the Potency result in test [1] was “inactive”.

As to `COc1ccc(-n2c(=O)c(C)nc3cnc(N4CCNCC4)nc32)cc1`, the Potency in test [2] is > 11.4 µM (inactive); in test [4] it was 15.8 µM (active); in [7] it was > 9.22 µM (inactive); in test [8], > 46 µM (inactive). Moreover, the activity change, negative = inhibition in [3] is -6.88% (inactive); in [5], -7.6% (inactive). The activity, negative = inhibition in [6] was 7.09% (inactive). Besides, in test [9], the call was inactive. The Potency result in [10] and in [11] was “inactive” each time.

For the molecule `COCCn1c(=O)c(-c2ccc(F)cc2)nc2cnc(OCc3ccccc3)nc21`, the values for the Potency in test [2], in test [7] and in [8] were > 11.4 µM (inactive), > 9.22 µM (inactive) and > 46 µM (inactive), respectively. Also, the activity change, negative = inhibition in [3] was -23.2% (inactive); in test [5] it was -6.09% (inactive). In addition, the result in test [9] was inactive. The Potency result in test [12], in test [10] and in [11] was “inactive” in each case.

Consider `COc1ccc(-c2nc3cnc(N4CCNCC4)nc3n(CCc3ccccc3)c2=O)cc1`, for which the Potency in test [2] is > 11.4 µM (inactive); in [4], 15.8 µM (active); in [7], > 9.22 µM (inactive); in [8] it was > 46 µM (inactive); in test [13], 3.98 µM (active). Moreover, the activity change, negative = inhibition in test [3] is 111% [activator] (active); in test [14] (at 57.5 µM (top of the series)) it was -10.5% (inactive). In addition, the Potency entry in [12], in [10] and in test [15] was “inactive” in each case. In addition, the max response was -3.35% in [14] (measured here: cell count channel max response) and -12.2% in test [14] (measured here: lipid channel max response).
